Assay outcomes: PubChem, National Center for Advancing Translational Sciences (NCATS)
Compounds with a hit are over-represented: about 7.3% of the library has one in this group of screens.
Rab9 prom act: qHTS Assay for Rab9 Promoter Activators | Huh7 Rab9 promoter-luciferase reporter, luminescence, 24 h | Potency, µM (titrated, usually from 9.22 µM), hits mostly activators | 2.8% of 320,000 active | AID 485297, 2010; further: nearly all actives have a fitted effect of over 60% in size
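Rab9 promoter-driven luciferase in stably transfected Huh7 cells; 1500 cells/well rested 2 h, exposed to compound in DMSO for 24 h at 37 °C, 5% CO2. Luminescence read 10 min after adding luciferase reagent at ambient temperature.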
KinaseGlo FLuc: Counterscreen for Luciferase (Kinase-Glo TM) Inhibition; Kinase-Glo luciferase, ATP luminescence, 8 min; Potency, µM (titrated, usually from 38.3 µM), most hits filed as inhibitors; AID 1379, 2008; 0.28% of 200,000 active; Luciferin 4-monooxygenase (Photuris pensylvanica), Q27757; further: nearly all actives have a fitted effect of over 60% in size
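Recombinant Kinase-Glo luciferase, 10 uM ATP (linear range), luciferin; imidazole pH 7.2 / KCl / MgCl2 / Tween / BSA buffer; 8 min RT; luminescence.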
NPC1 promoter act: qHTS Assay for NPC1 Promoter Activators; Huh7 NPC1 promoter luciferase reporter, 24 h; Potency, µM (titrated, usually from 9.22 µM), hits mostly activators; 2.4% of 320,000 active; AID 485313, 2010; further: nearly all actives have a fitted effect of over 60% in size
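Huh7 cells stably carrying NPC1 promoter–luciferase, plated in Opti-MEM with 10% FBS for 2 h, were exposed to compound in DMSO for 24 h at 37 °C; luciferase reagent was added for 10 min and luminescence read.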
FLuc modulator: qHTS profiling assay for firefly luciferase inhibitor/activator using purifed enzyme and Km concentrations of substrates (counterscreen for miR-21 project) | purified FLuc, Km substrates, luminescence inhibition | Potency, µM (highest dose often 57.5 µM), hits mostly inhibitors | 6.9% of 360,000 active | AID 588342, 2011; further: nearly all actives have a fitted effect of over 55% in size
Target sequence (P08659 whole entry, looked up): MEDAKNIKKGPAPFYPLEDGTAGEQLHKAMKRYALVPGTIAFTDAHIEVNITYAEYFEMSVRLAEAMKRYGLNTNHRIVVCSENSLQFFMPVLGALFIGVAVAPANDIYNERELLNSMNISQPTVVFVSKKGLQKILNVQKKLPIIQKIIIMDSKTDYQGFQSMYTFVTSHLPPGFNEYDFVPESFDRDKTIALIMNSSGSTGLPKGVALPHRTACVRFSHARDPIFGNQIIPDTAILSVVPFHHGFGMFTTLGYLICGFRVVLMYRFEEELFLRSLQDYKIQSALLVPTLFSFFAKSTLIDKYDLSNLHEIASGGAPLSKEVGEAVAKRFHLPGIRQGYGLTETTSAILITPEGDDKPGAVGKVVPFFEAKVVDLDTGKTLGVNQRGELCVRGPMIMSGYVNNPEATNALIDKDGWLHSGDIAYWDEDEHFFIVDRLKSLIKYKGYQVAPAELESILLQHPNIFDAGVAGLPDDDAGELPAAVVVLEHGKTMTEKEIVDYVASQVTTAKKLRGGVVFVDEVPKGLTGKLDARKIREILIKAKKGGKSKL
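Biochemical qHTS of compounds, final roughly 60 µM downward over six points, against 10 nM purified firefly luciferase using Km concentrations of substrates (10 uM D-luciferin, 10 uM ATP) in Tris acetate pH 7.5 buffer; luminescence output.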
ELG1 genotoxic: qHTS screen for small molecules that induce genotoxicity in human embryonic kidney (HEK293T) cells expressing luciferase-tagged ELG1; HEK293T ELG1-luciferase reporter, luminescence, 16 h; Potency, µM (top dose mostly 46 µM), most hits filed as activators; 1.3% of 330,000 active; further: nearly all actives have a fitted effect of over 60% in size
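After overnight (16 hr) compound treatment at 37 °C, ELG1-luciferase HEK293T cells were lysed with ONE-Glo; luminescence quantified 30 min later at room temperature.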
SMN2 splice up: qHTS Assay for Enhancers of SMN2 Splice Variant Expression; HEK293 SMN2-luciferase splicing reporter, luminescence, 30-36 h; Potency, µM (highest dose often 46.1 µM), usual class: activators; 2.8% of 210,000 active; AID 1458, 2008; further: nearly all actives have a fitted effect of over 55% in size
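HEK293 cells carry an SMN2 […]–luciferase reporter in which exon 7 inclusion puts luciferase in frame. Cells were plated 10-12 h before compound addition, then incubated 30-36 h at 37C. ONE-Glo luminescence was read; sodium butyrate at 4.5 mM final served as control.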
Hits are given with their value; - = inactive; ? = inconclusive; . = not tested or not shown; [ ] = remark or other dose. The call rests on the fitted dose curve; in most records, active means well fitted curve in the direction sought with a large enough effect; inconclusive means small, poorly fitted or top-dose-only effect, or another doubt; inactive means no such curve, though single readings can be large; an effect the other way counts as inactive or inconclusive.

SMILES | Rab9 prom act | KinaseGlo FLuc | NPC1 promoter act | FLuc modulator | ELG1 genotoxic | SMN2 splice up
O=C1C(=O)c2ccc(-c3ccccc3)cc2-c2ccccc21 | - | - | - | - | - | -
CCC1S/C(=N/C(=O)NC2CCCCC2)NC1=O (stereo unspecified) | ? | - | ? | ? | ? | 11.2µM
O=C(CN1CCN(c2ccccn2)CC1)Nc1ccc(OC(F)(F)F)cc1 | - | . | - | - | - | .
CCOc1ccc(S(=O)(=O)Nc2ccc(-c3ccc(N4CCCC4)nn3)cc2)cc1 | . | . | . | - | . | .
Cc1ccc(-c2cc(-c3ccc4c(c3)NC(=O)CO4)nc3c2COc2ccccc2-3)cc1 | . | . | . | - | . | -
COc1cccc(Cn2cnc3c(sc4nc(C)cc(C)c43)c2=O)c1 | - | . | - | - | - | .
COc1cc(OC)cc(C(=O)NNC(=O)c2ccccc2Br)c1 | - | - | - | - | - | -
O=C(NCC(=O)N1CCCC(C(F)(F)F)C1)c1ccc(Oc2ccccc2)cc1 (stereo unspecified) | 2.51µM | . | ? | 0.269µM | ? | .
CN(C)c1ccc(CNC(=O)C2CCN(S(=O)(=O)c3ccc4c(ccn4C)c3)CC2)cc1 | . | . | . | - | . | .
Oc1[nH]c(N=C2N=c3ccccc3=N2)c2ccccc12 | ? | . | 3.2µM | 1.3µM | 6.5µM | .
O=C(N/N=C/c1cccnc1)c1sc2ccccc2c1Cl | - | . | - | 19µM | - | .
O=C(N/C(=C/c1cccc(Br)c1)c1nc(=S)[nH][nH]1)c1ccccc1 | - | - | - | 6.7µM | - | -
CCc1ccc(NC(=O)Nc2ccon2)cc1 | 2.5µM | . | 2.2µM | 7.6µM | ? | .
COc1ccccc1N1CCN(C(=O)c2cnc(N3CCCCC3)c3ccccc23)CC1 | . | . | . | - | . | .
CCOc1ccc2nc(SCC3CC3(Cl)Cl)[nH]c2c1 (stereo unspecified) | 3.2µM | . | 2.5µM | 7.6µM | ? | .
Cc1cc(Br)ccc1NC(=O)c1cc2c(=O)n(C)c3cc(Cl)ccc3c2s1 | . | . | . | - | . | -
COc1ccc(NC(=O)c2cc(C(C)C)on2)c(OC)c1 | 3.55µM | - | ? | ? | 14.6µM | 15.8µM
CCCc1cc(=O)[nH]c2nnc(SCC(=O)Nc3ccc(OC)cc3)n12 | . | . | . | - | . | .
O=C(Nc1nc(-c2ccccc2)cs1)c1ccco1 | ? | . | ? | 15µM | - | .
O=C(NCC(c1cccnc1)N1CCN(Cc2ccccc2)CC1)C(=O)Nc1cccc(F)c1 (stereo unspecified) | . | . | . | - | . | .
CN1CCN(c2ccc(NC(=O)c3ccc(-c4ccc(Cl)cc4)o3)cc2)CC1 | - | . | - | 24µM | - | .
OCc1ccccc1OCCOc1ccc(Cl)c2cccnc12 | - | - | - | 19µM | ? | -
COc1ccc(CNc2ccc3cc(S(=O)(=O)N4CCCCC4)ccc3n2)cc1 | . | . | . | - | . | .
COc1ccccc1C(=O)Nc1onc2c1CCCC2 | . | . | . | 2.7µM | . | 3.5µM
COc1cc(/C=C(/C#N)c2nc(-c3cc4ccccc4oc3=O)cs2)ccc1O | . | . | . | ? | . | -
SMILES | Rab9 prom act | KinaseGlo FLuc | NPC1 promoter act | FLuc modulator | ELG1 genotoxic | SMN2 splice up
Nc1ccn([C@@H]2O[C@H](COC(=O)C34CC5CC(CC(C5)C3)C4)[C@@H](O)[C@@H]2O)c(=O)n1 | . | -[7.66 µM] | . | . | . | -[9.22 µM]
O=C(c1cc2ccccc2oc1=O)N1CCN(c2ccc(Cl)cc2)CC1 | . | . | . | - | . | -
CC1=C/C(=C(\c2cc(C)c(O)c(Br)c2)c2ccccc2S(=O)(=O)O)C=C(Br)C1=O | - | . | - | 9.5µM | - | .
Cc1oc2ccc(O)c(CN3CCCC(C)C3)c2c1C(=O)Nc1ccccc1 (stereo unspecified) | . | . | . | - | . | -
COc1ccc(C(=O)Nc2ccccc2C(N)=O)cc1 | 2µM | ? | 3.2µM | -[2.3 µM] | ? | 32µM
O=C(/C=C/c1ccccc1[N+](=O)[O-])Oc1ccccc1 | - | . | - | 6.7µM | - | .
NC(=O)COC(=O)c1c2c(nc3ccccc13)CCCC2 | - | - | - | - | - | -
CC(=O)Nc1ccc(NC(=O)C2CCCCC2C(=O)O)cc1 (stereo unspecified) | - | - | - | - | - | -
Cc1ccc(NC(=O)Cn2nc(C)n3cccc3c2=O)c(C)c1 | . | . | . | - | . | .
O=c1c2ccccc2nc(SCc2nc3ccccc3s2)n1CCCO | 2.8µM | - | ? | 13µM | ? | 14µM
COc1ccc(CNC(=O)C(C)n2nc(C)c3sc4ccccc4c3c2=O)cc1OC (stereo unspecified) | . | . | . | - | . | .
Cc1ccc(C)c(-c2nnc(NC(=O)CCS(=O)(=O)c3ccccc3)o2)c1 | - | . | - | - | - | .
O=C(Nc1cc2c(cc1Br)OCCCO2)c1ccccc1 | 4µM | - | 3.5µM | 13µM | ? | 16µM
O=C(/C=C/c1ccccc1)Nn1cnnc1 | - | - | - | ? | - | -
Clc1ccc(/C=N\Nc2ccccc2)cc1 | - | . | - | 17µM | ? | .
O=C(O)c1cccc(N2C(=O)C3CC=CCC3C2=O)c1 (stereo unspecified) | - | - | - | - | - | -
COc1cccc(NC(=O)c2sc(-n3nc(C)c(Cc4ccccc4Cl)c3C)nc2C)c1 | . | . | . | - | . | .
COc1cc(OC)c(C(=O)/C=C/c2ccc(OCc3ccccc3)c(OC)c2)c(OC)c1 | - | . | - | - | - | .
COc1ccc(/C=C/c2ccc3cccc(O)c3n2)cc1Br | - | . | ? | 6µM | ? | .
COc1cc2ccccc2cc1C(=O)Nc1ccc(CN2CCOCC2)cc1 | - | . | - | 15µM | - | .
CCN1C(=O)/C(=C2/C=Cc3ccccc3N2C)OC1=S | 3.55µM | - | 2.51µM | ? | ? | ?
COc1cc(/C=C2/C(=N)N3C(SC)=NSC3=NC2=O)ccc1OC(=O)c1ccco1 | ? | . | ? | 27µM | ? | .
CCCc1cc(=O)oc2c(C)c(OCC(=O)N3CCC[C@@H]3C(=O)O)ccc12 | - | . | - | - | - | .
Cc1ccc(O)c(NC(=O)c2cc(-c3cccs3)on2)c1 | - | . | - | 2.13µM | 18.3µM | .
NS(=O)(=O)c1ccc(-c2ccc(/C=N/NC(=O)c3ccccc3O)o2)cc1 | - | . | - | 6.7µM | - | .
SMILES | Rab9 prom act | KinaseGlo FLuc | NPC1 promoter act | FLuc modulator | ELG1 genotoxic | SMN2 splice up
CC(C)c1cc(C(=O)Nc2ccc3c(c2)OCO3)no1 | 1.6µM | - | 2.8µM | 3.4µM | 2.1µM | 7.1µM
O=C(NCCCN1CCOCC1)c1cc(-c2ccccc2)on1 | - | - | - | - | 18.4µM | -
CC(=O)Nc1cccc(C(=O)/C=C/c2ccc(C)cc2)c1 | - | - | - | 4.8µM | - | -
COc1ccc(Nc2nc(CC(C)=O)ns2)cc1 | 3.2µM | - | ? | ? | ? | 14µM
CCCC(=O)Nc1nnc(CCc2ccccc2)s1 | - | . | - | - | - | .
COc1ccccc1Nc1sc(C(=O)c2ccc(C)cc2C)c(N)c1S(=O)(=O)c1ccccc1 | . | . | . | - | . | .
CCn1ccc(C(=O)N2CCOCC2)n1 | - | - | - | - | - | -
COc1ccc2c(=O)c(-c3ccc4c(c3)OCO4)coc2c1 | 0.4µM | ? | 0.35µM | 0.67µM | 2.9µM | 11µM
COc1cccc(NC(=O)Nc2cccc(-c3cn4cccnc4n3)c2)c1 | . | . | . | 6.75µM | . | -
N/C(=N\OC(=O)/C=C/c1ccccc1)c1ccc(Cl)cc1 | - | . | - | ? | - | .
